PubChem BioAssay (Tox21)
Inconclusive results are not listed. Activity calls are given as the source filed them. Unless noted, calls follow the shape of the dose curve; as a rule, active = well fitted curve in the direction sought with a large enough effect in the repeat runs; inconclusive = weak or mixed curves; inactive = no such curve, though single readings can be large; an effect the other way counts as inactive or inconclusive.

How the values were obtained:
[1] = qHTS assay to identify small molecule antagonists of the estrogen related receptor (ERR) signaling pathway from Tox21 library - cell viability counter screen (AID 1224834); also: nearly all actives have a fitted effect of over 30% in size
In short: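 Seeded ERR cells were rested 6 h at 37 C/5% CO2 before compounds, positive and negative controls or DMSO were added. Incubation continued for 17.5 h, and viability was then quantified by CellTiter-Fluor fluorescence.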

[2] = biological target: Luciferin 4-monooxygenase (Photinus pyralis) (UniProt P08659); experiment: qHTS assay to identify small molecule inhibitors of firefly luciferase (AID 1224835); also: nearly all actives have a fitted effect of over 25% in size
Chain of Luciferin 4-monooxygenase (Photinus pyralis) (P08659 whole entry, looked up): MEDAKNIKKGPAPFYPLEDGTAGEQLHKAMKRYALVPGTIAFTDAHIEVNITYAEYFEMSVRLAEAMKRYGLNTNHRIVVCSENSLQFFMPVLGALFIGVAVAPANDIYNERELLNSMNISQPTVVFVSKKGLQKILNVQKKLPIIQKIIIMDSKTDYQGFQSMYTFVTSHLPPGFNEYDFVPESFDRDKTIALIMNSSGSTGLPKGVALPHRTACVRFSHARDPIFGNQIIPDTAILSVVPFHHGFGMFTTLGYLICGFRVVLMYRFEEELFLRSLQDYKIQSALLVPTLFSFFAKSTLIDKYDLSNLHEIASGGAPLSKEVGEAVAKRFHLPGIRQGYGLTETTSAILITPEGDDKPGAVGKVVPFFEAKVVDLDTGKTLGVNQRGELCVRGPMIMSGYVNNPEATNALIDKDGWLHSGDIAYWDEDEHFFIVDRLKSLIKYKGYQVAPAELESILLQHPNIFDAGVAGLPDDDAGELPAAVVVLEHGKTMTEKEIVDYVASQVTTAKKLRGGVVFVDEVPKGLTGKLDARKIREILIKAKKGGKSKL
In short: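 Inhibition of purified Photinus luciferase is measured by luminescence. Substrate levels (D-luciferin, ATP) sit at their KM values. Each compound is tested in a concentration series.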

[3] = qHTS assay to identify small molecule agonists of the constitutive androstane receptor (CAR) signaling pathway - cell viability counter screen (AID 1224836); also: nearly all actives have a fitted effect of over 45% in size
In short: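 Fluorescence from CellTiter-Fluor indicates live cells after 23 h exposure. The human hepatoma line expresses hCAR and a CYP2B6-2.2kb reporter. Incubation medium contains 0.75 uM PK11195 (final).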

[4] = qHTS assay to identify small molecule antagonists of the constitutive androstane receptor (CAR) signaling pathway - cell viability counter screen (AID 1224837); also: nearly all actives have a fitted effect of over 45% in size
In short: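 To flag cytotoxic false antagonists, HepG2 hCAR/CYP2B6-2.2kb cells were treated 23 hr with 15-concentration compound series and 50 nM CITCO at 37 C/5% CO2; CellTiter-Fluor fluorescence was the measured end point.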

[5] = biological target: Nuclear receptor subfamily 1 group I member 3 (Homo sapiens) (UniProt Q14994); experiment: qHTS assay to identify small molecule antagonists of the constitutive androstane receptor (CAR) signaling pathway (AID 1224838);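 also: HepG2 cells stably expressing hCAR with CYP2B6 luciferase reporter stimulated by CITCO; nearly all actives have a fitted effect of over 40% in size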
Chain of Nuclear receptor subfamily 1 group I member 3 (Homo sapiens) (Q14994 whole entry, looked up): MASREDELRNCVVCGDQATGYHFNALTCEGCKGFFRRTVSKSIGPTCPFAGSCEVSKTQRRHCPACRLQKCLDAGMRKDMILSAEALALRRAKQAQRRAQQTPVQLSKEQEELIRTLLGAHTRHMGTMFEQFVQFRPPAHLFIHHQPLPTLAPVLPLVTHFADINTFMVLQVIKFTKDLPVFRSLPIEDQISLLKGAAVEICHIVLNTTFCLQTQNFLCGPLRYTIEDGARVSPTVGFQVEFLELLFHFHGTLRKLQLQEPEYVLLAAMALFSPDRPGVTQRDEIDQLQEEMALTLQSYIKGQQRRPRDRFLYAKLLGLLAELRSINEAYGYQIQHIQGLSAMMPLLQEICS
In short: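 Human hepatoma HepG2 cells expressing hCAR and a CYP2B6 promoter (2.2 kb) luciferase construct; compound titration (15 points) with 50 nM CITCO final, 24 h at 37 C/5% CO2; luminescence via ONE-Glo after 30 min at room temperature.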

[6] = biological target: Nuclear receptor subfamily 1 group I member 3 (Homo sapiens) (UniProt Q14994); experiment: qHTS assay to identify small molecule agonists of the constitutive androstane receptor (CAR) signaling pathway (AID 1224839); also: nearly all actives have a fitted effect of over 15% in size; also: potency is read from the fitted curve at half-maximal effect;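 as to activation: HepG2 cells stably carrying human CAR and a CYP2B6 luciferase reporter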
In short: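 Stable hCAR/CYP2B6-2.2kb HepG2 line in DMEM with 10% FBS; compounds (15 concentrations) and 0.75 uM PK11195 final, 24 h at 37 C/5% CO2, then ONE-Glo luminescence after 30 min.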

[7] = qHTS assay to identify small molecule antagonists of the estrogen related receptor signaling pathway with the pleiotropic PPARgamma coactivator (PGC) from Tox21 10K library (AID 1224841; call rule not given here; also: actives are mostly falling curves and most rising ones were filed inactive; nearly all actives have a fitted effect of over 50% in size)
In short: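 Test chemicals dissolved in DMSO were applied to pre-incubated (6 h) PGC/ERR cells at 2,000 cells/well for an 18 h, 37 C treatment; reporter luminescence was then read using One-Glo.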

[8] = qHTS assay to identify small molecule agonists of the estrogen related receptor signaling pathway with the pleiotropic PPARgamma coactivator (PGC) from Tox21 10K library (AID 1224842); also: nearly all actives have a fitted effect of over 15% in size
In short: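 Luminescence from One-Glo (30 min, room temperature) measured after PGC/ERR cells had 18 h at 37 C with pinned compound (23 nL in DMSO). Cells had been seeded at 2,000 per well and pre-incubated 6 h.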

[9] = biological target: Thyrotropin receptor (Homo sapiens) (UniProt P16473); experiment: qHTS assay to identify small molecule agonists of the thyroid stimulating hormone receptor (TSHR) signaling pathway (AID 1224843; calls by dose curve; also: nearly all actives have a fitted effect of over 45% in size; also: potency is read from the fitted curve at half-maximal effect)
Chain of Thyrotropin receptor (Homo sapiens) (P16473 whole entry, looked up): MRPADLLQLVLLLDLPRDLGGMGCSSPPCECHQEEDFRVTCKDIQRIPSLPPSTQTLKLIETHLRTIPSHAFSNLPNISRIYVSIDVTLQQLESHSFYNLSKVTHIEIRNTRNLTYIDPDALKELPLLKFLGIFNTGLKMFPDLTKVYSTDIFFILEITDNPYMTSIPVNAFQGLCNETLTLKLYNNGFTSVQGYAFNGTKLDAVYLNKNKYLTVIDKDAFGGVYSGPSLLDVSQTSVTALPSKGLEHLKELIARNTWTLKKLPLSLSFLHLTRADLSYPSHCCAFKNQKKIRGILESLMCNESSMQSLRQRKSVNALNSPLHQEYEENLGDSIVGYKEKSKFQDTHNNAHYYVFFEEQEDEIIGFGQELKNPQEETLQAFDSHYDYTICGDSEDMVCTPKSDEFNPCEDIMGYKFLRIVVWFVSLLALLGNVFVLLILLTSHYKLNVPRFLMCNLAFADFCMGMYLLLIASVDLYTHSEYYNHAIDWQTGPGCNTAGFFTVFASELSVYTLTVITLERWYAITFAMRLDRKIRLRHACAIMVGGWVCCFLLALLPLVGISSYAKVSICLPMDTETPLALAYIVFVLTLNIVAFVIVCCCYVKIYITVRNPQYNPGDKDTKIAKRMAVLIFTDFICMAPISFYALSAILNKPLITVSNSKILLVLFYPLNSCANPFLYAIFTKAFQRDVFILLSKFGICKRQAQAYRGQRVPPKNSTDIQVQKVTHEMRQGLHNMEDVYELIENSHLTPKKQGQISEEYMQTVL
In short: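 A cell-based cAMP HTRF format was run in TSHR-transfected HEK293 cells, 800 per well. Treatment: 30 min, room temperature. Detection: 1 h with labelled cAMP and anti-cAMP cryptate. Concentration-response over 15 points, three replicates.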

[10] = qHTS assay to identify small molecule agonists of the hypoxia (HIF-1) signaling pathway - cell viability counter screen (AID 1224844; calls by dose curve; also: nearly all actives have a fitted effect of over 50% in size; also: potency is read from the fitted curve at half-maximal effect)
In short: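 HRE-bla ME-180; 0.5% dFBS; cpd 17 h, 37C, 5% CO2; CellTiter-Glo lum., 30 min RT, post-FRET read, same wells.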

[11] = qHTS assay to identify small molecule agonists of H2AX (AID 1224845; active = well fitted activation curve with a large enough effect in the signal ratio in the repeat runs, not every such curve was filed as active; the % refers to the signal ratio)
In short: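 Phospho-H2AX Ser139 measured by HTRF (ex 320 nm; em 665 and 620 nm) after 24 hr antibody incubation. Compounds, 15 concentrations, 0.76% DMSO, were applied to CHO-K1 cells for 3hr at 37C before lysis.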

[12] = qHTS assay to identify small molecule agonists of H2AX - cell viability counter screen (AID 1224847; calls by dose curve; also: top concentration of the series differs between compounds; nearly all actives have a fitted effect of over 30% in size)
In short: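 Viability of CHO-K1 (wild type) cells after 3 hr compound exposure was measured by CellTiter-Glo luminescence.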

[13] = qHTS assay to identify small molecule agonists of the estrogen related receptor (ERR) signaling pathway from Tox21 library (AID 1224849; calls by dose curve; also: nearly all actives have a fitted effect of over 15% in size); conditions: ERR reporter cell line, ONE-Glo luciferase, 18 h; at 92.4 µM (top of the series) unless noted
In short: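 Tox21 compounds tested for ERR agonism in an NTP reporter cell line: 18 h treatment at 37 C, then ONE-Glo luminescence.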

[14] = qHTS RealTime-Glo MT Cell Viability Assay in HepG2 cells - 24 hour (AID 1224867); also: nearly all actives have a fitted effect of over 50% in size
In short: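 Real-time, nonlytic viability: 600 HepG2 cells/well mixed with NanoLuc enzyme plus prosubstrate; 5 h settle, compound (DMSO) added by pintool; luminescence monitored over 40 h at 37 C.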

[15] = A CellTox Green Cytotoxicity Assay to monitor cytotoxicity in HEK293 cells - 0 hour (AID 1224869); also: nearly all actives have a fitted effect of over 50% in size
In short: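 Tox21 screen in HEK293: membrane-impermeant cyanine dye fluoresces on binding dead-cell DNA; compound pinned 5 h post-seeding, plates held at 37 C, signal read repeatedly through 40 h.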

[16] = qHTS RealTime-Glo MT Cell Viability Assay in HepG2 cells - 40 hour (AID 1224870); also: nearly all actives have a fitted effect of over 50% in size
In short: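 Real-time viability: cells seeded at 600 per well together with NanoLuc and cell-permeant prosubstrate, compounds added after 5 h incubation. Luminescence tracked at 0, 8, 16, 24, 32 and 40 h of exposure.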

[17] = qHTS assay to identify small molecule agonists of the hypoxia (HIF-1) signaling pathway (AID 1224846; active = well fitted activation curve with a large enough effect in the signal ratio in the repeat runs, not every such curve was filed as active; the % refers to the signal ratio)
In short: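 Reporter induction in HRE-bla ME-180 cells is taken as agonism: cells sit 5 hrs after plating, receive compounds or DMSO only, incubate 17 hrs at 37C under 5% CO2, and are loaded with CCF4-AM for beta-lactamase FRET measurement.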

[18] = qHTS RealTime-Glo MT Cell Viability Assay in HEK293 cells - 32 hour (AID 1224868); also: nearly all actives have a fitted effect of over 50% in size; also: potency is read from the fitted curve at half-maximal effect; as to activity change, negative = cytotoxic: top concentration of the series differs between compounds
In short: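 Cells + reagent dispensed (600 cells/well, HEK293) → 5 h at 37 C/5% CO2 → 23 nL compound in DMSO pinned → 40 h at 37 C → luminescence read at 0, 8, 16, 24, 32, 40 h.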

[19] = qHTS assay to identify small molecule antagonists of the estrogen related receptor signaling pathway with the pleiotropic PPARgamma coactivator (PGC) from Tox21 10K library - cell viability counter screen (AID 1224840; active = well fitted cell-killing curve with a large enough effect in the repeat runs, not every such curve was filed as active; also: nearly all actives have a fitted effect of over 40% in size)
In short: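 Seeded PGC/ERR cells (2,000/well, 6 h, 37 C/5% CO2) get compound by pin tool; 17.5 h incubation at 37 C; CellTiter-Fluor added, 30 min, fluorescence measured.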

[20] = qHTS assay to identify small molecule antagonists of the estrogen related receptor (ERR) signaling pathway from Tox21 library (AID 1224848); also: nearly all actives have a fitted effect of over 50% in size; also: potency is read from the fitted curve at half-maximal effect
In short: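 ERR cell line, 2,000 cells/well. 6 h settle, then compound (DMSO) added; 18 h at 37 C; ONE-Glo luminescence after 30 min RT.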
% is scaled to controls: 0 for no effect and ±100 for the full control effect.

C=CC(C)(O)CCCC(C)CCCC(C)CCCC(C)C (stereo not drawn)
inactive: Potency [1] | Potency [2] | Potency [3] | Potency [4] | Potency [5] | Potency [6] | Potency [7] | Potency [8] | Potency [9] | Potency [10] | Potency [11] | Potency [12] | activity change, positive = activation [13] -0.948% | Potency [14] | Potency [15] | Potency [16]

Nc1ccc(C(=O)OCCCOC(=O)c2ccc(N)cc2)cc1
active: Potency [6] 30.6 µM | Potency [18] 43.6 µM
inactive: Potency [1] | Potency [2] | Potency [3] | Potency [4] | Potency [5] | Potency [10] | Potency [11] | outcome [17] | Potency [14] | Potency [15] | Potency [16]

CCCCCCCCCOC(C)=O
inactive: Potency [1] | Potency [2] | Potency [3] | Potency [4] | Potency [6] | Potency [19] | Potency [9] | Potency [10] | Potency [11] | outcome [17] | Potency [12] | Potency [14] | Potency [18] | Potency [15] | Potency [16]

N#C/C(=C1\SCC(c2ccccc2Cl)S1)n1ccnc1 (stereo not drawn)
inactive: Potency [1] | Potency [2] | Potency [3] | Potency [4] | Potency [5] | Potency [19] | Potency [9] | Potency [10] | Potency [11] | outcome [17] | Potency [12] | Potency [14] | Potency [15] | Potency [16]

CCOC(=N)CC(=O)OCC
active: Potency [10] 19.5 µM
inactive: Potency [1] | Potency [2] | Potency [3] | Potency [4] | Potency [5] | Potency [6] | Potency [9] | Potency [11] | Potency [12] | Potency [14] | Potency [18] | Potency [16]

CC1CC(=O)NN=C1c1ccc(NCC(C)(C)NCC(O)COc2cc(Cl)ccc2C#N)cc1 (stereo not drawn)
active: Potency [9] 1.19 µM
inactive: Potency [1] | Potency [2] | Potency [3] | Potency [4] | Potency [6] | Potency [19] | Potency [7] | Potency [8] | Potency [11] | outcome [17] | Potency [12] | activity change, positive = activation [13] -15% [at 42.5 µM] | Potency [14] | Potency [15] | Potency [16]

ON(Cc1ccccc1)Cc1ccccc1
inactive: Potency [1] | Potency [2] | Potency [3] | Potency [4] | Potency [5] | Potency [19] | Potency [9] | Potency [10] | Potency [11] | outcome [17] | Potency [12] | Potency [14] | Potency [18] | Potency [15] | Potency [16]

CC(=O)OCC(=O)[C@H]1CC[C@H]2[C@@H]3CCC4=CC(=O)CC[C@]4(C)[C@H]3CC[C@]12C
inactive: Potency [1] | Potency [2] | Potency [3] | Potency [4] | Potency [5] | Potency [6] | Potency [7] | Potency [8] | Potency [9] | Potency [10] | Potency [11] | outcome [17] | Potency [12] | activity change, positive = activation [13] -35.1% [at 42.5 µM] | Potency [14] | Potency [15] | Potency [16]
active: Potency [20] 21.1 µM

C=CC(=C)CCCC(C)(C)OC(C)=O
inactive: Potency [1] | Potency [2] | Potency [3] | Potency [4] | Potency [5] | Potency [6] | Potency [7] | Potency [8] | Potency [9] | Potency [10] | Potency [11] | Potency [12] | Potency [20] | activity change, positive = activation [13] -5.77% | Potency [14] | Potency [18] | Potency [15] | Potency [16]

CC(C)(CCl)c1ccccc1
inactive: Potency [1] | Potency [2] | Potency [3] | Potency [4] | Potency [5] | Potency [6] | Potency [9] | Potency [10] | Potency [11] | Potency [12] | Potency [14] | Potency [18] | Potency [15] | Potency [16]

CC1CN(c2cc3c(cc2F)c(=O)c(C(=O)O)cn3-c2ccc(F)cc2F)CCN1 (stereo not drawn)
inactive: viability change, negative = cytotoxic [1] 4.3% [at 8.39 µM] | activity change, negative = inhibition [2] 1.15% [at 10.5 µM] | viability change, negative = cytotoxic [3] -1.43% [at 8.39 µM] | activity change, negative = cytotoxicity [4] 6.26% [at 8.39 µM] | activity, negative = inhibition [5] 9.29% [at 8.39 µM] | activation [6] -1.5% [at 8.39 µM] | activation [9] -2.32% [at 8.39 µM] | activity change, negative = cytotoxicity [10] 5.19% [at 6.97 µM] | activation (H2AX phosphorylation) [11] -0.572% [at 14 µM] | activation [17] 0.362% [at 7.01 µM] | activity change, negative = cytotoxicity [12] 1.23% [at 14 µM] | activity change, negative = cytotoxicity [14] 4.21% [at 6.97 µM] | activity change, negative = cytotoxic [18] 5.72% [at 6.97 µM] | activity change, negative = cytotoxic [16] 3.59% [at 6.97 µM]

c1ccc(COCc2ccccc2)cc1
inactive: Potency [1] | Potency [2] | Potency [3] | Potency [4] | Potency [6] | Potency [19] | Potency [7] | Potency [8] | Potency [9] | Potency [10] | Potency [11] | Potency [12] | activity change, positive = activation [13] 0.496% | Potency [14] | Potency [15] | Potency [16]

CSc1ccc(Oc2ccc(S(N)(=O)=O)cc2CN(C)C)cc1C
inactive: Potency [1] | Potency [2] | Potency [3] | Potency [4] | Potency [5] | Potency [6] | Potency [7] | Potency [10] | Potency [11] | outcome [17] | activity change, positive = activation [13] -34.7% | Potency [15] | Potency [16]
active: Potency [18] 43.6 µM

CC(=O)[C@H]1CC[C@H]2[C@@H]3C[C@H](C)C4=CC(=O)CC[C@]4(C)[C@H]3[C@@H](O)C[C@]12C
inactive: Potency [1] | Potency [2] | Potency [3] | Potency [4] | Potency [5] | Potency [19] | Potency [7] | Potency [8] | Potency [9] | Potency [10] | Potency [11] | outcome [17] | Potency [12] | activity change, positive = activation [13] -35.5% [at 42.5 µM] | Potency [14] | Potency [15] | Potency [16]
